Data: PubChem BioAssay AID652042 (Broad Institute, 2013)
About 350 (32%) of roughly 1,100 compounds were called active. The list is a sample of the results. Results with a measured potency or affinity are listed apart. Values without a mark were called inactive. How the calls were made is not given here.

assay: viability loss in CEM21 cells – cell-based, CellTiter-Glo luminescence, cherry-picked, cytotoxicity control for viral fusion inhibitor project, dose response (AID 652042); settings: CellTiter-Glo ATP luminescence, 24 h; series mostly up to 35 µM; activity change, negative = cytotoxicity: at the top concentration

Row | Compound | activity change, negative = cytotoxicity
1 | CCN(CC)S(=O)(=O)c1cc(NC(=O)C(=O)c2c(-c3ccccc3)cc3ccccn23)ccc1C | -16%
2 | CC(C)N(Cc1nc(-c2ccccc2)no1)C(=O)CN(C)S(=O)(=O)c1ccc(Br)cc1 | -16%
3 | O=C(C[C@H]1C=C[C@@H](NC(=O)Nc2ccccc2F)[C@@H](CO)O1)NCc1ccc(Cl)cc1 | -7.24%
4 | COc1cccc(S(=O)(=O)N[C@H]2CC[C@H](CC(=O)NCc3ccncc3)O[C@@H]2CO)c1 | 1.11%
5 | O=C(NCC[C@@H]1CC[C@@H](NS(=O)(=O)c2ccccc2F)[C@@H](CO)O1)c1ccc(F)cc1 | -1.41%
6 | O=C(C[C@@H]1CC[C@@H](NC(=O)c2ccncc2)[C@H](CO)O1)NCCc1ccncc1 | -1.24%
7 | O=C(C[C@H]1CC[C@@H](NC(=O)Nc2ccccc2F)[C@@H](CO)O1)NCc1ccc(Cl)cc1 | 0.724%
8 | COc1cccc(CNC(=O)C[C@@H]2C=C[C@H](NC(=O)C3CCC3)[C@H](CO)O2)c1 | 0.694%
9 | COC(=O)[C@@]1(C)[C@H]2C(=O)N(Cc3ccccc3)C(=O)[C@H]2[C@H]2CN=C(SCc3ccc(C#N)cc3)N21 | -13.8%
10 | CN(C[C@H](Cc1ccccc1)N(C[C@H](c1ccccc1)N(CCc1ccccc1)N=O)N=O)N=O | -4.42%
11 | N#Cc1ccc(C(c2nnnn2CCc2ccccc2)N2CCCCCC2)cc1 (configuration not stated) | -20.5%
12 | Cc1ccc(C(c2nnnn2CS(=O)(=O)c2ccc(C)cc2)N2CCCC2)cc1 (configuration not stated) | -1.57%
13 | COc1ccc(NC(=O)Nc2ccc3c(c2)C(=O)N([C@@H](C)CO)C[C@H](C)[C@H](CN(C)Cc2ccncc2)OCCCC[C@H](C)O3)cc1 | -11.8%
14 | Cc1ccc(-c2nnn(CC(=O)N(CC3CCCO3)C(C(=O)NC3CCCCC3)c3ccc(F)cc3)n2)o1 (configuration not stated) | -2.01%
15 | Cc1ccc(C(C(=O)NC2CCCCC2)N(C(=O)c2csnn2)C2CCCC2)o1 (configuration not stated) | 4.56% [at 16 µM]
16 | COc1ccc(NC(=O)CN2CCC(C(N)=O)(N3CCCCC3)CC2)cc1 | 5.51%
17 | CC1CCN(C(=O)c2ncn3c2C(=O)N[C@@H](C)C3)CC1 | -5.66%
18 | COc1ccc(-c2cc(C3CCN(c4cc(Cl)nc(N)n4)CC3)[nH]n2)cc1 | -13.3%
19 | CCOc1ccc(OCc2cccc(C(=O)N/N=C/c3cccnc3)c2)cc1 | -2.87%
20 | Cc1ccc(S(=O)(=O)N(C)C)cc1NC(=O)COc1ccccc1C(=O)Nc1ccccc1 | -16.9%
21 | CC(c1nc2ccccc2c(=O)[nH]1)N(C)CCOc1ccc(Cl)cc1 (configuration not stated) | -7.82%

Row | Compound | activity change, negative = cytotoxicity
22 | Cc1ccccc1CCN(C(=O)c1csnn1)C(C(=O)NC1CCCC1)c1ccncc1 (configuration not stated) | -5.49%
23 | CC(C)CCN(C(=O)c1csnn1)C(C(=O)NC1CCCC1)c1ccc(F)cc1 (configuration not stated) | -7.24%
24 | COc1cc(NC2c3ccccc3C(=O)N2Cc2ccccc2)cc(OC)c1OC (configuration not stated) | 3.26%
25 | CCOC(=O)c1ccc(NC2c3ncccc3C(=O)N2Cc2ccc(F)cc2)cc1 (configuration not stated) | -4.33%
26 | COc1ccc(-c2cc(=O)oc3c(C)c(O)c(CN(C)C)cc23)cc1 | 5.55%
27 | COc1ccc(S(=O)(=O)NNC(=O)C2Cc3c(ccc4ccccc34)O2)cc1 (configuration not stated) | -11.3%
28 | CC(C)n1c(NCCc2ccccc2)nc2c1c(=O)n(C)c(=O)n2C | -25.5%
29 | CN(C)S(=O)(=O)c1ccc(N2CCCC2)c(C(=O)NCCc2ccc(F)cc2)c1 | -0.85%
30 | CC[C@]1(C(=O)OC)[C@H]2C(=O)N(Cc3ccccc3)C(=O)[C@H]2[C@H]2CN=C(SCc3ccc(C)cc3)N21 | -9.52%
31 | COc1ccc(CCN2C(=O)c3[nH]nc(-c4ccccc4O)c3C2c2cccc(O)c2)cc1OC (configuration not stated) | -2.82%
32 | COCc1[nH]nc2c1C(c1ccc(F)cc1)N(Cc1ccccc1)C2=O (configuration not stated) | -2.79%
33 | COc1ccc(CCN2C(=O)c3[nH]nc(-c4ccccc4O)c3C2c2ccc(C)cc2)cc1OC (configuration not stated) | -12.2%
34 | COc1ccc(OC)c(CN2C(=O)c3ccccc3C2c2nnnn2-c2c(C)cccc2C)c1 (configuration not stated) | -7.17%
35 | O=C1c2cccnc2C(Nc2ccc(S(=O)(=O)N3CCCCC3)cc2)N1Cc1ccccc1 (configuration not stated) | -1.7%
36 | CCc1ccc(C(=O)CN2C(=O)NC(C)(c3ccc(C)cc3)C2=O)cc1 (configuration not stated) | -3.88%
37 | Nc1ccc(S(=O)(=O)c2ccc(N3CCOCC3)c(N)c2)cc1 | -0.149%
38 | CN(C)CC(=O)Nc1ccc2c(c1)[C@H]1C[C@H](CC(=O)NCc3cccc(F)c3)O[C@@H](CO)[C@H]1O2 | 3.37%
39 | COc1ccc(OC)c(NC(=O)COc2ccc3c(c2)CCC3)c1 | -4.42%
40 | Cc1ccc(C(C(=O)NC(C)(C)C)N(Cc2cccs2)C(=O)c2csnn2)cc1 (configuration not stated) | -7.49%
41 | O=C(C[C@@H]1C[C@H]2c3cc(NC(=O)C4CCOCC4)ccc3O[C@H]2[C@@H](CO)O1)NCc1ccccc1 | 3.13%
42 | O=C(C[C@H]1C[C@H]2c3cc(NC(=O)C4CCC4)ccc3O[C@H]2[C@H](CO)O1)NCc1ccc2c(c1)OCO2 | -5.87%
